Bioassay records deposited in PubChem by National Center for Advancing Translational Sciences (NCATS).
Rows were chosen to be rich in hits. Some 21% of all compounds tested hit in one or more screens of this group.
DRD3 antagonist – D3 dopamine receptor (human) antagonism. P35462. D3R cells, DiscoveRx beta-arrestin luminescence, antagonist mode; stronger effect = lower value. max response, negative = inhibition, %. 360,000 tested, 2.5% active; in the data active means max response below about -50%; inconclusive means no clear call, values can overlap the other calls
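Cells plated overnight at 1500 cells/well, then exposed to library compounds with dopamine controls for 90 minutes at 37 degrees C. DiscoveRx reagent added for 30–60 minutes at room temperature; luminescence read, quantitative HTS format.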
D3 ag – D3 dopamine receptor (human) agonism; P35462; D3R DiscoveRx beta-arrestin cells, luminescence, 90 min; max activation, %; 410,000 tested, 0.58% active; AID 652048; in the data active means max activation above about 30%
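Agonist-mode cell screen: cells plated at 1500/well and incubated overnight at 37 °C, then exposed to library compounds for 90 min at 37 °C. Detection reagent was added for 30–60 min at room temperature, and luminescence was read.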
IL1B secr inh – blocks inflammasome-driven IL-1 beta release; THP-1 LPS/ATP IL-1B secretion, AlphaLISA, 16 h; stronger effect = lower value; activity change, % at 57.5 µM; 360,000 tested, 4.7% active; AID 743279; in the data active means activity change below about -50%; inconclusive means mostly about -30% to -49%
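THP-1 cells pretreated 1 hr with compounds (up to 57.5 uM final), then stimulated with LPS (250 ng/mL final) plus ATP (1.25 mM final); secreted IL-1B measured by AlphaLISA after 16 hr, decreased signal indicating inhibition.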
TDP1 cell CPT – growth inhibition of DT40 Tdp1-/-;hTDP1 cells with camptothecin (screen for TDP1 inhibitors). chicken DT40 Tdp1-/-;hTDP1 cells + 20 nM CPT, ATP luminescence, 48 h. Potency, µM (doses to about 46.2 µM), actives largely listed as inhibitors. 420,000 tested, 12% active. AID 686979; further: nearly all actives have a fitted effect of over 55% in size
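Chicken DT40 Tdp1-/- cells complemented with human TDP1, 400 cells/well, exposed to compounds plus 20 nM camptothecin for at least 48 h at 37 C; viability read as ATP content by CellTiter-Glo luminescence.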
DT40 TDP1 no CPT – qHTS for Inhibitors of human tyrosyl-DNA phosphodiesterase 1 (TDP1): qHTS in cells in absence of CPT. Potency, µM (doses to about 46.2 µM), hits mostly inhibitors. 420,000 tested, 15% active. DT40 Tdp1-/- hTDP1 cells, no CPT, ATP luminescence, 48 h; further: nearly all actives have a fitted effect of over 55% in size
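A cellular qHTS used chicken DT40 cells lacking endogenous Tdp1 but carrying stably transfected human TDP1. Compounds were applied without camptothecin, and cell growth kinetics were judged by ATP-dependent luminescence after ≥48 hr.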
ClpP mod – qHTS Assay for Activators of ClpP | 340,000 tested, 1.9% active | AID 651965, 2013 | Potency, µM (highest dose often 57.5 µM) | purified B. subtilis ClpP, FRET peptide cleavage, 20 min | ATP-dependent Clp protease proteolytic subunit (Bacillus subtilis (strain 168)), P80244; active means well fitted falling curve with a large enough effect; inconclusive means small, poorly fitted or top-dose-only effect; inactive means no such curve, though single readings can be large or run the other way; further: the source files actives as falling curves though it sought activators and does not explain the sign; nearly all actives have a fitted effect of over 65% in size
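Buffer: 100 mM Tris/HCl pH8, 100 mM KCl, 0.05% low protease BSA, 2.5% glycerol, 0.01% Tween-20. ClpP 10 microg/mL final; 20 min RT; delta FRET normalized to ADEP and DMSO controls.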
Numbers stand for hits; - = inactive; ? = inconclusive; . = no result shown; [ ] = dose if it differs, or a comment. Unless noted, the call rests on the fitted dose curve; in most records, active means well fitted inhibition curve with a large enough effect; inconclusive means small, poorly fitted or top-dose-only effect; inactive means flat fitted curve, though single readings scatter.

SMILES	DRD3 antagonist	D3 ag	IL1B secr inh	TDP1 cell CPT	DT40 TDP1 no CPT	ClpP mod
COc1ccc(/C=N/Nc2cc(C)nc(NS(=O)(=O)c3ccc(C)cc3)n2)cc1	-	-	-	?	?	.
CC1=C([N+](=O)[O-])C(c2ccc(Cl)cc2)NC(=O)N1C (stereo not drawn)	-	-	-	6.5µM	5.8µM	.
Nc1nc(N(Cc2ccccc2)Cc2ccccc2)nc(C(F)(F)F)n1	?	-	-	-	-	-
CCC1(CC)NC(=O)N(CC(=O)OCC(=O)Nc2ccc(OC(F)(F)F)cc2)C1=O	-	-	-	-	-	-
COc1ccccc1NC(=O)CSc1nc(=O)n2cc(C)ccc2n1	-	-	-	-	-	-
Cc1cccc(C)c1OCC(=O)N1CCC(c2nc3ccccc3o2)CC1	.	-	.	?	?	-
Cc1nc(C(=O)NC2CCOCC2)sc1C1(C)CC(c2ccccc2)=NO1 (stereo not drawn)	-	-	-	-	-	-
CCOC(=O)c1cc2c(=O)n3ccccc3nc2n(CCCOC)c1=NC(=O)c1cc2ccccc2o1	.	-	.	23µM	18µM	-
CCN1C(C(=O)c2ccccc2)=C(OC(=O)c2ccc(OC)cc2)c2ccccc2S1(=O)=O	.	-	.	4.6µM	6.5µM	-
CCOC(=O)c1scc(-c2ccc(C)cc2)c1S(=O)(=O)N1CCN(c2ccccc2)CC1	.	-	.	13µM	8.2µM	-
Cc1nn(CCCC(=O)NCc2ccccc2)c(=O)c2c1sc1ccccc12	.	-	.	?	-	-
CCOc1ccc(OCCC(=O)OCC(=O)NC2CCCCC2)cc1	-	-	-	-	-	-
Cc1oc2ncn(CC(C)C)c(=O)c2c1C(=O)N1CCN(c2ccc(F)cc2)CC1	.	-	.	-	-	-
Cc1cccc(-c2cnc(C(O)Cc3ccccc3)[nH]2)c1 (stereo not drawn)	-	-	-	16µM	?	-
COc1ccc(N(CC(=O)NCc2ccco2)C(=O)CNS(=O)(=O)c2ccc(Cl)cc2)cc1	-	-	-	-	-	-
O=C1C=C(c2cccc(CO)c2)C[C@@H](c2ccc(F)cc2)C1	-	-	-	-	-	-
COc1ccc(OC)c(/C=N/NC(=O)CNC(=O)c2cccc3ccccc23)c1	-	-	-	-	-	17.8µM
Cc1ccc(-c2cc3c(nn2)-c2ccccc2C3=O)cc1	-	-	-	16µM	23µM	-
Clc1cccc(Cl)c1Cn1ccc(C2CC2)n1	-	-	-	-	-	.
CCNc1nc(NC(N)=S)nc(NC(C)(C)C)n1	-	-	-	-	-	.
O=C(NNC(=O)c1ccccc1O)c1ccc(S(=O)(=O)Nc2ccccc2)cc1	-	-	-	?	16µM	-
COCCCNC(=O)c1cc2c(-c3cccc(OC)c3)nn(C)c2s1	-	-	-	?	?	-
CC1(C)CC(=O)C2=C(C1)c1c(ccc3ncccc13)NC2c1cccs1 (stereo not drawn)	-	-	-	5.2µM	3.7µM	?
[O]=[Bi][O][Bi]=[O]	.	-	.	-	-	.
COc1cccc(/C=N/NC(=O)c2ccc(=O)[nH]n2)c1O	-	-	-	23µM	15µM	-
SMILES	DRD3 antagonist	D3 ag	IL1B secr inh	TDP1 cell CPT	DT40 TDP1 no CPT	ClpP mod
COc1cccc(/C=N\NS(=O)(=O)c2ccccc2)c1OC	-	-	-	-	-	-
CCOC(=O)C1(CCOc2ccccc2)CCN(Cc2cccc(OC)c2O)CC1	-	-	-85	?	?	.
O=[N+]([O-])c1cc(Br)c(Nc2ccccc2)c([N+](=O)[O-])c1	?	-	-98.1	0.82µM	0.92µM	-
CCOC(=O)C1CCN(C(=O)c2ccc3c(SCC(=O)O)c4c(nc3c2)CCCC4)CC1	-	-	-	-	-	.
O=C(c1ccc(N2CCCCC2)c([N+](=O)[O-])c1)N1CCOCC1	-	-	-	-	-	-
CCC(=O)c1ccc(OCC(=O)Nc2ccc(N3CCOCC3)cc2N2CCOCC2)cc1	-	-	-	-	-	-
Cc1c(NC(=O)c2nn(C(C)C)c(=O)c3ccccc23)c(=O)n(-c2ccccc2)n1C	-	-	-	-	-	-
COC(=O)/C(=C\Nc1ccc(Cl)cc1Cl)NC(=O)c1ccc(OC)cc1	-	-	-	3.7µM	4.1µM	.
CS(=O)(=O)N(CC(=O)N1CCc2ccccc2C1)c1ccccc1F	-	-	-	-	-	-
COc1ccc(C(=O)Oc2ccc(C3NC(=O)c4c(sc5c4CCN(C)C5)N3)cc2OC)cc1 (stereo not drawn)	.	-	.	?	16µM	18µM
COc1ccccc1OCCC(=O)N1CCN(c2ccccc2OC)CC1	-	-	-	?	?	.
COc1ccc(N2CCN(C(=O)c3cccc(S(=O)(=O)N4CCc5ccccc54)c3)CC2)cc1	-	-	-	?	15µM	.
Cc1nc(SCC(=O)c2ccc(Cl)cc2)c([N+](=O)[O-])[nH]1	-66	-	-	-	-	-
COC(=O)c1cc2oc(C)cc2n1Cc1ccc(C)cc1	.	-	.	-	?	-
CC(C)(C)OC(=O)n1cc(/C=N/NC(=O)c2ccco2)c2ccccc21	-	-	-60	-	-	-
O=C(CN1CCN(C(=O)c2ccco2)CC1)Nc1ccccc1	-	-	-	-	-	.
O=C(CSc1cccc[n+]1[O-])c1cc(Cl)ccc1Cl	-	-	-	0.01µM	0.29µM	.
O=C(O)CCN1C(=O)c2ccc(NC(=O)C(c3ccccc3)c3ccccc3)cc2C1=O	-	-	-	-	-	-
C(=N\Nc1nc(N2CCOCC2)nc(N2CCOCC2)n1)/c1ccncc1	-	-	-	-	-	.
COc1ccc(C(=O)C2C(=O)C(=O)N(Cc3ccco3)C2c2cccs2)cc1 (stereo not drawn)	.	.	.	-	-	-
CN1CCCC(OC(=O)c2ccc(C#N)cc2)C1 (stereo not drawn)	-	-	-	-	-	-
COc1ccccc1C(=O)NCC(=O)N/N=C/c1cc(Br)ccc1OCc1ccccc1	-	-	-77.7	?	23.1µM	.
